The target in one assay is PARP11. Description: pooled miR-30 sensor sort-seq; sequence = guide strand. Particulars: shRNA.
TAAAGCTTCCTTGACCACCGAG came in with a sensor-assay potency score (higher = more potent) of 0.0153.

In turn, TTAATCTGAGGCACACCTCTTT returned a sensor-assay potency score (higher = more potent) of 0.16.

Sequence TTGAGTATTCACATTCTCCCAG gave a sensor-assay potency score (higher = more potent) of -0.0297.

Regarding TTTTTTCTTGAGCTGAGCCTTT, the sensor-assay potency score (higher = more potent) is -0.428.

The sequence TTTTTTTCTTGAGCTGAGCCTT yielded a sensor-assay potency score (higher = more potent) of -0.839.

With TATAAATTCACATAGCTCCCGT, the sensor-assay potency score (higher = more potent) was found to be 0.0491.

On to TAAGCTGATATGGTACTTGAGT, for which the sensor-assay potency score (higher = more potent) is -0.461.

For TTTAATTCGGTTGCGATCCATC, the sensor-assay potency score (higher = more potent) is -0.893.

Regarding TACTTGAGTATTCACATTCTCC, the sensor-assay potency score (higher = more potent) is -0.755.

The target in a further assay is PATL1. The description is as above. Particulars: shRNA.
In turn, TGTCACAACAGCATCAATCATT yielded a sensor-assay potency score (higher = more potent) of -0.773.

As for TTATTCACACTAGAAACGGTAA, the sensor-assay potency score (higher = more potent) is -0.529.

In turn, TTTTCGGATACACATGATCTGT gave a sensor-assay potency score (higher = more potent) of -1.26.

Regarding TTTCGGATACACATGATCTGTA, the sensor-assay potency score (higher = more potent) is -0.0955.

In turn, TAGCAGGGTCTGAACTCTGTAG had a sensor-assay potency score (higher = more potent) of -0.715.

Take TTTTTCTCCTCTTGTCTCGAAC: the sensor-assay potency score (higher = more potent) was -1.11.

For the sequence TATTCTGTTGCTGTCTCTGATG, the sensor-assay potency score (higher = more potent) was -1.31.

Turning to TGATCTTGATGACTGCTCCGGT, the sensor-assay potency score (higher = more potent) worked out at 0.466.

TTGAGGTAGGTTCATTAGCTGT gave a sensor-assay potency score (higher = more potent) of -1.61.

In turn, TTTGTGCTTTCTGTCATCCATT returned a sensor-assay potency score (higher = more potent) of -0.905.

With TTTGTGTTGATTCTGTAGCAGG, the sensor-assay potency score (higher = more potent) was -0.627.

For TTTCTCAATTATAACAAGGGTT, the sensor-assay potency score (higher = more potent) was -0.533.

The next assay addresses PCDH11X. The description is as above. Particulars: shRNA.
As to TAACTACTTTGATTGAACGTAT, the sensor-assay potency score (higher = more potent) was -0.315.

AATAGTGACAAAATTAAGCAGC: the sensor-assay potency score (higher = more potent) is -0.804.

Turning to TTCAGTGCTTTTGCGCACCAGT, the sensor-assay potency score (higher = more potent) is -0.711.

Regarding TTTACTTTCATCACGTAGGTAT, the sensor-assay potency score (higher = more potent) turned out to be 0.803.

TGTATCAGTAACACTCACTTGC: the sensor-assay potency score (higher = more potent) is 0.683.

On to TTGATCTTAGCATTAGGCCCAC, for which the sensor-assay potency score (higher = more potent) is -0.682.

TTGTAGGACTACATACATCATA returned a sensor-assay potency score (higher = more potent) of -0.797.

TTAAGCAGCAAGTTCTTAGGGG: the sensor-assay potency score (higher = more potent) came out at 0.683.

Regarding TTTTCTGGCATTTCTTCTCGGA, the sensor-assay potency score (higher = more potent) is -0.435.

Take ATCAGTAACACTCACTTGCAAA: the sensor-assay potency score (higher = more potent) is -1.63.

TTGAACTGCATAGCAGTTGTCA came in with a sensor-assay potency score (higher = more potent) of -0.535.

The next assay concerns the target PCDHA4. The assay is described as above. Particulars: shRNA.
In turn, TTTGTCGGACACGCTGATCAGG gave a sensor-assay potency score (higher = more potent) of -0.74.

Take TTGTGTTGCTGGGAACACCGGC: the sensor-assay potency score (higher = more potent) is -0.469.

In the case of TTCCTCAGTTGTCTGCAGCTGA, the sensor-assay potency score (higher = more potent) was determined as 0.537.

In the case of TCTCTGTCTAAAGATTTCCGTA, the sensor-assay potency score (higher = more potent) was -0.816.

As to TTAAGTTTAATTACCAATGTTC, the sensor-assay potency score (higher = more potent) was -0.347.

With TTCAAAGTCAATATATCCCTTT, the sensor-assay potency score (higher = more potent) amounted to 0.476.

Sequence ATGTCTTTGTCGGACACGCTGA showed a sensor-assay potency score (higher = more potent) of -1.17.

With TTGGATTTCACATTTGGCGAAA, the sensor-assay potency score (higher = more potent) was -0.705.

Source of the values: the OligoGym collection.
Note: reference of the scale not given here.
